# Experimental data from PMC4336329 (PLoS ONE, 2015).
# The whole screen tested about 310,000 compounds, of which about 14,000 (4.5%) showed an effect of 50% or more. Effects have a minus sign here. What follows is part of a selection rich in strong results, with near analogues and random picks from the rest.
# Target: human ether-à-go-go-related gene (hERG) potassium channel (human, UniProt Q12809)
# Experiment: primary screen, population patch clamp on CHO cells stably expressing hERG; higher = less effect of the substance
# 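Also: peak tail current of the secondary pulse compared with the same well before compound.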
# Sequence of human ether-à-go-go-related gene (hERG) potassium channel (Q12809 whole entry, looked up): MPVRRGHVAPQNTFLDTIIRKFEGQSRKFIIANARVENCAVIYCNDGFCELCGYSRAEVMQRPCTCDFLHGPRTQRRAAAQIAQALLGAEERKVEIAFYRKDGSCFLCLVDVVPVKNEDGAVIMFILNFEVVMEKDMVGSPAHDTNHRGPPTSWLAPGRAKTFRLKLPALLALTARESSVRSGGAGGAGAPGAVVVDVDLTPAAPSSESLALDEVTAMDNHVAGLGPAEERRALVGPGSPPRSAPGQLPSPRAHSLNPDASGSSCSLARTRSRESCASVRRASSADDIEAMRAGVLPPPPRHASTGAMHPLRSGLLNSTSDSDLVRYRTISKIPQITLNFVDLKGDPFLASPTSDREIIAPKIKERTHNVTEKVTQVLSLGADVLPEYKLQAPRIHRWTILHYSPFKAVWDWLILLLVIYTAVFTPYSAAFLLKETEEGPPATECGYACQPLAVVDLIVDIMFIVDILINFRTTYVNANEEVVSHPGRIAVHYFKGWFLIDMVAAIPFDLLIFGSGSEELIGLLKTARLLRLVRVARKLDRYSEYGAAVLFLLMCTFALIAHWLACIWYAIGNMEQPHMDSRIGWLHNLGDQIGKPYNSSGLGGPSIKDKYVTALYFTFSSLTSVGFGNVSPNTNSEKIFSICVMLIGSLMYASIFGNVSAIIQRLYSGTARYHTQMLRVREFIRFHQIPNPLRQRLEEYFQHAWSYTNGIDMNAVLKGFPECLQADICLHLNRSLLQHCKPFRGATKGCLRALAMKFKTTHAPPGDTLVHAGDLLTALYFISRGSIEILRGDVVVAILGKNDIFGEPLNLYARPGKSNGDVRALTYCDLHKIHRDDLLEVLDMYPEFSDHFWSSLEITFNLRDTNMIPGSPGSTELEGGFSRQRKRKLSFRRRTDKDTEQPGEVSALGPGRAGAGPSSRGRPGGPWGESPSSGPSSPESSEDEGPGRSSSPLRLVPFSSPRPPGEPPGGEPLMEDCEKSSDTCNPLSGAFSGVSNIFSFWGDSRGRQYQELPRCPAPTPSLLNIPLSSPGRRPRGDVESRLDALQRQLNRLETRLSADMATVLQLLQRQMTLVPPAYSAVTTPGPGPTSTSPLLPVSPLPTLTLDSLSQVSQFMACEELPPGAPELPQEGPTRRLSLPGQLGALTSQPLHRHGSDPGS
row,Compound,"hERG current change (%, negative = inhibition) at 10uM"
1,Cc1ccc(-n2c(SCC(=O)NCc3ccco3)nnc2-c2cccnc2)c(C)c1,-34.4%
2,Fc1ccc(C2CC(c3ccccc3)n3ncnc3N2)cc1 (stereo not drawn),-29.3%
3,CCCn1c(CN2CCN(C(=O)c3ccco3)CC2)nc2c1c(=O)n(C)c(=O)n2C,-10.3%
4,COc1ccc(C(=O)Cn2c(C(=O)/C=C/c3ccccc3)nc3ccccc32)cc1,-16.4%
5,O=C(c1ccc(=O)oc1)N1CCC(C(O)(c2ccccc2)c2ccccc2)CC1,-29.2%
6,c1ccc2c(c1)[nH]c1c(N3CCSCC3)ncnc12,-4.82%
7,Cc1ccc(OCCCN2CCOCC2)c([N+](=O)[O-])c1.O=C(O)C(=O)O,-12%
8,Cc1ccc(-n2c(=O)c3c(C)c(C)sc3n(Cc3cc(=O)n4ccccc4n3)c2=O)cc1C,-4.43%
9,c1ccc2c(c1)nc(NC1CCCCC1)c1nncn12,-35.2%
10,COC(=O)C1=CN(CCCN2CCCC2=O)C=C(C(=O)OC)C1c1cccs1,-25.1%
11,Cc1cc(Br)ccc1OCCCCNC(C)(C)C.O=C(O)C(=O)O,-53.9%
12,CC(Nc1ccc(F)cc1)=[N+](C)CCNS(=O)(=O)c1ccc(Cl)cc1.[I-],-68.4%
13,Cc1ccc(S(=O)(=O)c2cnc(-c3ccccc3)nc2N2CCCCC2)cc1,25.7%
14,COc1ccc(NC(=O)c2cc3ccc(O)cc3o/c2=N\O)cc1,2.99%
15,CCCCN(CC)CCNC(=O)c1cn(C)c(=O)c2c1c1ccccc1n2C,-24.6%
16,O=c1c2ccccc2nc(/C=C/c2ccc3c(c2)OCO3)n1-c1ccccc1,-26%
17,CN(C)CCCNc1ncnc2c1c(-c1ccccc1)cn2-c1ccccc1,-64.4%
18,COc1cccc(/C=C2/C(=O)NN(c3ccc(C)c(C)c3)C2=O)c1,-3.01%
19,CC(C)(C)C1CCc2c(sc(NC(=O)c3ccco3)c2C(N)=O)C1 (stereo not drawn),19.8%
20,CCOc1ccc(NC2=C(Cl)C(=O)N(Cc3ccccc3)C2=O)cc1,-0.258%
21,COc1ccc(-c2cc(N3CCCC3)n3ncnc3n2)cc1,-64.5%
22,CCN1CCN(C(=O)/C=C/c2ccc(OC)cc2)CC1,-19.1%
23,Cc1cccc2cc(CN(CCCO)C(=O)Nc3ccccc3Cl)c(=O)[nH]c12,5.32%

row,Compound,"hERG current change (%, negative = inhibition) at 10uM"
1,CCOC(=O)c1ccc(NCc2cccnc2)cc1,0.518%
2,Cc1cccc(N(C(=O)c2nsc(Cl)c2Cl)C(C(=O)NC2CCCC2)c2ccc(O)cc2)c1 (stereo not drawn),-2.24%
3,COC(=O)c1ccc(NC(=O)C23CC4CC(C2)CC(n2cncn2)(C4)C3)cc1,-22%
4,CCOC(=O)c1nc(NCc2cccc(OC)c2)c2ccccc2n1,-13.5%
5,O=C(NCCN1C(=O)S/C(=C\c2ccc(OC(F)F)cc2)C1=O)[C@@H]1CCCN1C(=O)c1cccs1,-63.5%
6,CCOC(=O)C1=C(c2ccccc2)NC(SCC(=O)NC2CCCCC2)=C(C#N)C1c1ccco1 (stereo not drawn),-1.35%
7,O=[N+]([O-])c1ccc(N2CCN(C(=S)Nc3ccccc3)CC2)cc1,-4.16%
8,O=C(NCC1CCCO1)C1CCN(C2CCN(C3CCCCCC3)CC2)CC1 (stereo not drawn),28.4%
9,O=C(O)CCCCCCCCc1cn(CCc2c[nH]c3ccccc23)nn1,4.49%
10,COc1ccc(S(=O)(=O)N2CCN(c3ccccc3OC)CC2)cc1OC,-2.71%
11,O=C(COc1ccccc1)N1CCCCCCC1,3.25%
12,COc1ccc(NC(=O)CN(C)C(=O)CCC2CCCC2)cc1,5.49%
13,NC(=O)C1CC(=O)N(c2ccc(OCc3ccc([N+](=O)[O-])cc3)cc2)C1 (stereo not drawn),-30.8%
14,Cc1ccccc1C(=O)N1CCC(C(=O)Nc2ccccn2)CC1,11.9%
15,COc1ccc(NC(=O)Nc2nnc(C(C)(C)C)s2)cc1,-18.8%
16,Cc1ccc(S(=O)(=O)n2cnc3cc([N+](=O)[O-])ccc32)cc1C,-19.9%
17,CCCc1cc(C(=O)N2CCCC(N3CCN(c4ccc(F)cc4)CC3)C2)no1 (stereo not drawn),-73%
18,CCN(CC)CCN(C(=O)c1ccc([N+](=O)[O-])cc1)c1nc2c(OC)cccc2s1.Cl,-73.2%
19,Cl.O=C(CCN1CCN(CCO)CC1)Nc1ccc(C2CCCC2)cc1,-43%
20,CC1CN(C(=O)CCC(=O)NC2CCCCC2)c2ccccc2S1 (stereo not drawn),-19.5%
21,Cc1ccc(S(=O)(=O)C2(C(=O)N3CCCCC3C)CC2)cc1 (stereo not drawn),1.58%
22,COc1ccc(CCN2C(=O)CC(NNc3ccc([N+](=O)[O-])cc3)C2=O)cc1OC (stereo not drawn),-52.8%
23,O=C(c1ccc(S(=O)(=O)Nc2ccccc2F)cc1)N1CCCCCC1,2.93%

row,Compound,"hERG current change (%, negative = inhibition) at 10uM"
1,C/C(CC(=O)Nc1ccccn1)=N\NC(=O)c1ccccc1O,6.73%
2,Cc1ccc(S(=O)(=O)N(CC(=O)Nc2cccnc2)c2ccc(Br)cc2)cc1,-50.3%
3,CCC(C)(C)NC(=O)C(c1ccncc1)N(Cc1ccc(C)cc1)C(=O)c1csnn1 (stereo not drawn),-14.1%
4,CC(C)(C)n1cnc2cc(NCc3cccs3)ccc21,-28.2%
5,Cn1c(Nc2ccccc2)nc2ccccc21,1.74%
6,Cc1nn(C(C)C)c(C)c1CN1CCN(Cc2ccsc2)C(CCO)C1 (stereo not drawn),0.518%
7,CCOc1ccc(S(=O)(=O)N2CCN(C(=S)NCc3ccccc3)CC2)cc1,-18.2%
8,CCOc1c2ccc(C(=O)NCc3ccco3)cc2nn1CCOC,-0.63%
9,CC(=O)c1ccc(-c2ccc(/C=C(/Sc3n[nH]c(C)n3)C(=O)O)o2)cc1,-42.7%
10,CCCCN(C1CCS(=O)(=O)C1)S(=O)(=O)c1ccc(OC)cc1 (stereo not drawn),-24.5%
11,Cc1c(C(=O)c2ccccc2C(=O)O)sc2ccccc12,15%
12,Cc1[nH]c2ccccc2c1/C=N/NC(=O)c1ccc(N)cc1,11.2%
13,O=C(NCCC(=O)N1CCCCC1)c1ccccc1Cl,-14.2%
14,CC(CCc1ccc(O)cc1)NCc1ccc(Cl)cc1Cl (stereo not drawn),-63.8%
15,Cc1ccc(NC(=O)COc2coc(CN3CCN(Cc4ccccc4)CC3)cc2=O)cc1,-73.3%
16,CC1CCN(Cc2c(C(=O)N/N=C/c3cc(Br)ccc3O)nnn2-c2nonc2N)CC1,19.9%
17,CCOc1ccc(CNC(=O)CCSCc2ccccc2F)cc1OC,5.18%
18,CC(=O)N=c1c(C#N)cc2c(=O)n3cccc(C)c3nc2n1CCCOC(C)C,-50.4%
19,COc1ccc(N(C(=O)/C=C/c2ccc(OC)c(OC)c2)C2=CC3CCC(C2)N3C)cc1.Cl (stereo not drawn),-69.6%
20,OC(CN1CCOCC1)Cn1c(-c2cccc(Cl)c2)nc2ccccc21 (stereo not drawn),-21.3%
21,CCc1ccc(N2CC(C(=O)OCC(=O)Nc3ccc(C(C)=O)cc3)CC2=O)cc1 (stereo not drawn),-19.1%
22,COc1ccc(-c2cnnn2-c2ccc([N+](=O)[O-])cc2)cc1,-64.6%
23,CC1CCC2C(=O)N(c3ccc(NC4CCN(Cc5ccccc5)CC4)c([N+](=O)[O-])c3)C(=O)C2C1 (stereo not drawn),-41.2%

row,Compound,"hERG current change (%, negative = inhibition) at 10uM"
1,COc1ccccc1N1CCN(C(=O)c2cc(=O)c3ccc(C)cc3o2)CC1,-20.7%
2,CC(CCc1ccccc1)NC(=O)C1CCCN(c2nnc(-n3cccc3)s2)C1 (stereo not drawn),-11.2%
3,O=C(c1ccccn1)N1CCCC(N2CCN(c3ccc(F)cc3)CC2)C1 (stereo not drawn),-37.2%
4,Cc1ccc(-c2nn3c(C)nnc3c3ccccc23)cc1S(=O)(=O)NC(C)c1ccccc1 (stereo not drawn),-50.8%
5,CCN(C(=O)COC(=O)c1cc(-c2ccc(C)o2)nc2ccccc12)C1CCS(=O)(=O)C1 (stereo not drawn),-66.7%
6,COc1ccc(CN2CCN(Cc3csc(C(C)=O)c3)CC2CCO)c(C)c1C (stereo not drawn),-58.1%
7,CN1CCN(C2=Cc3ccccc3Sc3cc(F)c(Cl)cc32)CC1.O=C(O)/C=C\C(=O)O,-12.4%
8,CC(=O)Nc1ccc(S(=O)(=O)N2CCSC2c2ccc(C)cc2)cc1 (stereo not drawn),2.9%
9,CC(=O)c1ccc(N2CCN(C(=O)/C=C/c3cccs3)CC2)cc1,-25%
10,CCCCOc1ccc(/C=C/C(=O)OCC(=O)N2CC(=O)Nc3ccccc32)cc1OCC,21.2%
11,Cc1cnc(C)c(N2CCN(C(=O)C3CCC(=O)N(CCc4cccc(F)c4)C3)CC2)n1 (stereo not drawn),-53.9%
12,CCN1CCN(C(=O)c2ccc(OC)c(S(=O)(=O)Nc3ccc(C)cc3)c2)CC1,-18.4%
13,O=C(NC1CC2CCCC(C1)N2S(=O)(=O)c1ccccc1)C1CCCCC1 (stereo not drawn),-2.61%
14,NC1=NC(=Nc2ccccc2)c2ccccc21,8.33%
15,COc1ccc(N2C(=NC(=O)c3ccccc3)SC3CS(=O)(=O)CC32)cc1 (stereo not drawn),5.27%
16,O=C(Nc1ccc([N+](=O)[O-])cc1)C1COc2ccccc2O1 (stereo not drawn),0.793%
17,CCC1=NN(C(=O)Cc2ccc(OC)cc2)C(O)(C(F)(F)F)C1 (stereo not drawn),-6.51%
18,Cc1c(C(=O)N2CCCC2)c(S(=O)(=O)Nc2cccc(Br)c2)c(C)n1C,6.99%
19,COc1ccc(-c2noc(CN3CCCCC3c3nccn3C)n2)cc1 (stereo not drawn),-6.83%
20,CCOC(=O)C1CCCN(CCC(=O)Nc2ccc(C)c(C)c2)C1.Cl (stereo not drawn),-44.8%
21,COC(C(=O)Nc1cccc([N+](=O)[O-])c1)c1ccccc1 (stereo not drawn),1.56%
